These results are taken from paper PMC5700166.

Assay in all cases: protein-binding microarray (PBM); PBM: ~300 nM protein, 6 mM HEPES pH 7.8, 80 mM KCl, 0.5 mM EDTA, 0.5 mM EGTA, 6% glycerol, 35 ng/ul poly-dIdC, 1% milk, 1 h, room temperature; Ap Aiptasia and Nv Nematostella (sea anemones) / Co Capsaspora / Aq Amphimedon (sponge) / Dm Drosophila / Hu human; RHD is the Rel homology domain; high values mean tight binding
Holding throughout (details): dsDNA, one strand shown

For one experiment, the target named is T1, GST-Ap-NF-kB RHD (Exaiptasia pallida (Aiptasia), UniProt A0A913YAJ5 2-422).
T1 sequence: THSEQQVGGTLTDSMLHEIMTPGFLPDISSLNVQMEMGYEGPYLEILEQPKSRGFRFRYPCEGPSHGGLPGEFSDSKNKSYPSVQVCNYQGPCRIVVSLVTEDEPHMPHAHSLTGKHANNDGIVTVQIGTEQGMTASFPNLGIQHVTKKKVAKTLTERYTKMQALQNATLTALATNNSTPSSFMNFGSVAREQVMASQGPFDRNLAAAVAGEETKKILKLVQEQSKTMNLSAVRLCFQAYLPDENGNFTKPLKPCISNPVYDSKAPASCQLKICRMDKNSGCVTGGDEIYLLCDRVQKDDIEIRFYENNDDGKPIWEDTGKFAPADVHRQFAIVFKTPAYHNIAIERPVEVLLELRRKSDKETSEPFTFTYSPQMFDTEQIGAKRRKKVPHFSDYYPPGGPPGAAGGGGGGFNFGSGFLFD

The target of experiment [1] is T2, GST-Nv-NF-kB (Cys allele) (Nematostella vectensis, UniProt E5G601 2-411).
T2 sequence: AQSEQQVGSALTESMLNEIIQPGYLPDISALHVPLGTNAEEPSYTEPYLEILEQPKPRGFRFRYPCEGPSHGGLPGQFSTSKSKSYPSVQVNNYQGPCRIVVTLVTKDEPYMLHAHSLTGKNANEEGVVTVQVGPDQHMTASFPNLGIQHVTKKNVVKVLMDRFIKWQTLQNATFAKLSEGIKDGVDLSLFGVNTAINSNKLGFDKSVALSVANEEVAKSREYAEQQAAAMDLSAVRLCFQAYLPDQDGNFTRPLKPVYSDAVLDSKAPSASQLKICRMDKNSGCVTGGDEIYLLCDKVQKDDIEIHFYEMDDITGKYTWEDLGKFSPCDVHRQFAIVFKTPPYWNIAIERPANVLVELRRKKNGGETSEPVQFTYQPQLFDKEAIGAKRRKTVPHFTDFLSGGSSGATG

Another experiment deals with T3, GST-Co-NF-kB (Capsaspora owczarzaki, UniProt F1ARL5 200-546).
T3 sequence: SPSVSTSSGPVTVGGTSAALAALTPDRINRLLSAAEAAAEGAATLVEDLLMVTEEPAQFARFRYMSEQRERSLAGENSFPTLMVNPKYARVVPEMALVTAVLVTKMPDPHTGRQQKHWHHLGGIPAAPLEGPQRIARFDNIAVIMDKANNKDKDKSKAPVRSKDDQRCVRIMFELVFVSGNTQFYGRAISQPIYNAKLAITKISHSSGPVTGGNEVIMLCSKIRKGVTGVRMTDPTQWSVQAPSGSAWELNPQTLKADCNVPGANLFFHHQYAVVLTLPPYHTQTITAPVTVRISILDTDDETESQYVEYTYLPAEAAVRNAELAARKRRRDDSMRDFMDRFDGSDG

The target of a further experiment is T4, GST-Dm-Relish (Drosophila melanogaster, UniProt Q94527 99-473).
T4 sequence: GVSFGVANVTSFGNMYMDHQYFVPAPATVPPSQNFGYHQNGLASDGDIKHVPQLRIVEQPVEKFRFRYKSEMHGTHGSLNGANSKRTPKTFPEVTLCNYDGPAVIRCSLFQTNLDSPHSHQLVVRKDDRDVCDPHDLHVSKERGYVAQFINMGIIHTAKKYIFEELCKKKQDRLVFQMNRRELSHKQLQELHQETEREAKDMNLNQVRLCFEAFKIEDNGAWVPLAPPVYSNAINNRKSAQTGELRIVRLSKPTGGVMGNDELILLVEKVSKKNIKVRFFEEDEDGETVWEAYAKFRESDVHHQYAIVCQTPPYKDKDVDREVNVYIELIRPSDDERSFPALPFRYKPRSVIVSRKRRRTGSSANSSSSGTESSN

Another experiment concerns the target T5, GST-Aq-NF-kB (Amphimedon queenslandica, UniProt A9Y5G7 2-389).
T5 sequence: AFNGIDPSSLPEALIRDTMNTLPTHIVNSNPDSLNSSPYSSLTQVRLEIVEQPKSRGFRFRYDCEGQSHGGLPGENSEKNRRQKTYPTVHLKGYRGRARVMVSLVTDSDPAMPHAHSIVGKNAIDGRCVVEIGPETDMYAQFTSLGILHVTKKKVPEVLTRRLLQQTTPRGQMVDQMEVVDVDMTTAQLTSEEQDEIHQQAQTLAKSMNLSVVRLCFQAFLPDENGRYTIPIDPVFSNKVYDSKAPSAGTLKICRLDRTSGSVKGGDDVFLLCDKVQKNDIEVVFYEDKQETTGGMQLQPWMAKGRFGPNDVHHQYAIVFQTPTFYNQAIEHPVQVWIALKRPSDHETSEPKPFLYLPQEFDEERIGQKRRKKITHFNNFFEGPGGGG

Turning to “CCGATTAACATCAGGACTACCCCTGATGTTAATCGGGTCTTGATTCGCTTGACGCTGCTG”, the binding signal with GST-Ap-NF-kB RHD was 3.7 z-score; in experiment [1] it was 3.48 z-score; in the experiment with GST-Co-NF-kB it was 1.83 z-score; with GST-Dm-Relish it was 2.36 z-score; in the experiment with GST-Aq-NF-kB it was 6.48 z-score.

For the sequence “CCGATTAACATCAGAATTCCCGCTGATGTTAATCGGGTCTTGATTCGCTTGACGCTGCTG”, the binding signal is 3.59 z-score with GST-Ap-NF-kB RHD; 4.74 z-score in experiment [1]; 3.87 z-score in the experiment with GST-Co-NF-kB; 3.89 z-score with GST-Dm-Relish; 3.98 z-score with GST-Aq-NF-kB.

For “CCGATTAACATCACGTCCCCCCCTGATGTTAATCGGGTCTTGATTCGCTTGACGCTGCTG”, the binding signal with GST-Ap-NF-kB RHD is 6.32 z-score; in experiment [1], 4.27 z-score; with GST-Co-NF-kB, 5.34 z-score; in the experiment with GST-Dm-Relish it was 4.38 z-score; with GST-Aq-NF-kB, 4.49 z-score.

As to “CCGATTAACATCACTTTTTCCCATGATGTTAATCGGGTCTTGATTCGCTTGACGCTGCTG”, the binding signal is 2.03 z-score in the experiment with GST-Ap-NF-kB RHD; 3.6 z-score in experiment [1]; 4.08 z-score in the experiment with GST-Co-NF-kB; 1.51 z-score with GST-Dm-Relish; 1.99 z-score with GST-Aq-NF-kB.

As to “CCGATTAACATCAGGGGTTCACCTGATGTTAATCGGGTCTTGATTCGCTTGACGCTGCTG”, the binding signal with GST-Ap-NF-kB RHD came to 3.84 z-score; in experiment [1], 2.71 z-score; with GST-Co-NF-kB, 1.45 z-score; with GST-Dm-Relish, 8.89 z-score; with GST-Aq-NF-kB, 4.82 z-score.

In the case of “CCGATTAACATCAAGTTTACCCCTGATGTTAATCGGGTCTTGATTCGCTTGACGCTGCTG”, the binding signal was 3.21 z-score in the experiment with GST-Ap-NF-kB RHD; 2.2 z-score in experiment [1]; 6.61 z-score with GST-Co-NF-kB; 2.4 z-score in the experiment with GST-Dm-Relish; 2.91 z-score in the experiment with GST-Aq-NF-kB.

In the case of “CCGATTAACATCAGGGGTCCCCATGATGTTAATCGGGTCTTGATTCGCTTGACGCTGCTG”, the binding signal with GST-Ap-NF-kB RHD worked out at 4.7 z-score; in experiment [1] it was 2.57 z-score; with GST-Co-NF-kB it was 1.99 z-score; with GST-Dm-Relish it was 7.31 z-score; in the experiment with GST-Aq-NF-kB it was 3.6 z-score.

Take “CCGATTAACATCAACGGGAATTCTGATGTTAATCGGGTCTTGATTCGCTTGACGCTGCTG”: the binding signal was 4.32 z-score with GST-Ap-NF-kB RHD; 5.7 z-score in experiment [1]; 3.23 z-score with GST-Co-NF-kB; 4.15 z-score with GST-Dm-Relish; 4.74 z-score with GST-Aq-NF-kB.

Take “CCGATTAACATCAGGAGACTCCCTGATGTTAATCGGGTCTTGATTCGCTTGACGCTGCTG”: the binding signal came out at 2.16 z-score with GST-Ap-NF-kB RHD; 2.35 z-score in experiment [1]; 1.37 z-score in the experiment with GST-Co-NF-kB; 1.79 z-score with GST-Dm-Relish; 5.19 z-score with GST-Aq-NF-kB.

“CCGATTAACATCAACTCCCCCCATGATGTTAATCGGGTCTTGATTCGCTTGACGCTGCTG”: the binding signal amounted to 5.39 z-score with GST-Ap-NF-kB RHD; 4.1 z-score in experiment [1]; 6.49 z-score in the experiment with GST-Co-NF-kB; 4.31 z-score with GST-Dm-Relish; 4.72 z-score in the experiment with GST-Aq-NF-kB.

On to “CCGATTAACATCACGCAATTCCCTGATGTTAATCGGGTCTTGATTCGCTTGACGCTGCTG”, for which the binding signal came out at 2.72 z-score with GST-Ap-NF-kB RHD; 4.1 z-score in experiment [1]; 2.33 z-score with GST-Co-NF-kB; 1.52 z-score with GST-Dm-Relish; 3.43 z-score with GST-Aq-NF-kB.

Regarding “CCGATTAACATCAGGAAGTTCCCTGATGTTAATCGGGTCTTGATTCGCTTGACGCTGCTG”, the binding signal with GST-Ap-NF-kB RHD was determined as 4.78 z-score; in experiment [1], 5.36 z-score; with GST-Co-NF-kB, 2.57 z-score; with GST-Dm-Relish it was 4.82 z-score; with GST-Aq-NF-kB, 7.74 z-score.

Regarding “CCGATTAACATCAGGGGGGTACATGATGTTAATCGGGTCTTGATTCGCTTGACGCTGCTG”, the binding signal amounted to 5.31 z-score with GST-Ap-NF-kB RHD; 2.52 z-score in experiment [1]; 5.22 z-score in the experiment with GST-Co-NF-kB; 4.13 z-score in the experiment with GST-Dm-Relish; 3.31 z-score in the experiment with GST-Aq-NF-kB.

On to “CCGATTAACATCAGGGGGTAATATGATGTTAATCGGGTCTTGATTCGCTTGACGCTGCTG”, for which the binding signal was determined as 4.99 z-score with GST-Ap-NF-kB RHD; 4.47 z-score in experiment [1]; 6.77 z-score in the experiment with GST-Co-NF-kB; 2.66 z-score with GST-Dm-Relish; 4.45 z-score in the experiment with GST-Aq-NF-kB.
